Screens deposited in PubChem by several laboratories.
Rtt109 HAT inh = blocks Candida albicans Rtt109/Vps75 acetyltransferase activity. 330,000 compounds, 0.16% hits. purified Rtt109/Vps75, ThioGlo CoA-SH fluorescence, 4 h. AID 540336. inhibition, % at 34.9 µM. Q5AAJ8;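 active = inhibition of at least 50% in every replicate; inconclusive = best replicate reaches 50% inhibition but some replicates fall short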
DYRK1A inh = inhibitors of rat Dyrk1A kinase | Q63470 | ADP-Glo luminescence, NFATc1 peptide | inhibition, % at 12.5 µM | 310,000 compounds, 0.43% hits | AID 504441; in the data active = inhibition above about 50%
esBAF inh = blocks esBAF chromatin remodeling in mouse ES cells; reporter increase, % at 12.5 µM; Bmi1-luciferase knock-in reporter, 24 h; 100% = twice the neutral-well signal; 350,000 compounds, 2% hits; in the data active = activation above about 40%; inconclusive = no clear call, values can overlap the other calls;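 note: a rise in the Bmi1 reporter signal indicates esBAF inhibition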
CDK5 inh = blocks human CDK5/p35 kinase activity; Q00535+Q15078; Recombinant CDK5/p35, ADP-Glo luminescence, 60 min; inhibition, % at 10 µM; 330,000 compounds, 0.01% hits; AID 488839;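 active = highest replicate inhibition of at least 50% and at least 75% of replicates reaching 50%; inconclusive = only one of the two criteria met; inactive = both criteria failed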
dFosB activator = activators of mouse delta FosB homodimer. purified delta FosB, TAMRA-CDK5 oligo fluorescence polarization; percent of positive-control signal above neutral wells. activation, % at 25 µM. 340,000 compounds, 0.99% hits. AID 493131;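 active = mean activation above about 17%, with every replicate also reaching it, limit read from the data, passing the limit was not always enough; inconclusive = only one of the two conditions met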
Target sequence (P13346 whole entry, looked up): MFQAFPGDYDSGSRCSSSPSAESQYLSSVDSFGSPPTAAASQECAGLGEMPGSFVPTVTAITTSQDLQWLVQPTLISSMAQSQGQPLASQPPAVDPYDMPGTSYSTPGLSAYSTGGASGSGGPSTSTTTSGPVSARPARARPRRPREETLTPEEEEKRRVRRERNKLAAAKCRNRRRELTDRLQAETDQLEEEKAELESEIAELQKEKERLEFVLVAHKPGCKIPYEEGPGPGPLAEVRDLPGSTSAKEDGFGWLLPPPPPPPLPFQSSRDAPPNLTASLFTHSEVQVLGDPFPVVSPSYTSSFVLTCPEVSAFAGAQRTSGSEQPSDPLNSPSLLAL
SMARCA2 activ = increases SMARCA2 function in MMTV reporter cells | MG213 cells, MMTV-luciferase reporter, dexamethasone, overnight | activation, % at 9.1 µM | 370,000 compounds, 1% hits | AID 652017; in the data active = activation above about 7.8%
Numbers stand for hits; . = inactive; ? = inconclusive; / = no result given; ! = not confirmed by another sample. Compounds with a hit are over-represented: about 3.2% of the library has one in this group of screens.

SMILES | Rtt109 HAT inh | DYRK1A inh | esBAF inh | CDK5 inh | dFosB activator | SMARCA2 activ
O=C1NC(=O)N(c2ccccc2F)C(=O)/C1=C/c1ccc(Sc2nc3ccccc3[nH]2)o1 | . | / | / | . | 27 | .
CC(=O)c1ccc2c(c1)C1C(Cl)C(Sc3ccccc3[N+](=O)[O-])CC1C(C(=O)O)N2 (stereo not given) | . | . | / | . | . | .
CCN1/C(=C\C=C\C2=[N+](CC)c3ccccc3C2(C)C)C(C)(C)c2ccccc21 | . | . | . | . | 52 | /
CC1CN(O)C2CCc3nonc3C12O (stereo not given) | . | . | . | . | 16 | .
Cc1nc2c(c(C)nn2-c2ccccc2)c(C)c1CCC(=O)N1CCC2(CC1)OCCO2 | . | . | 55 | . | . | /
COc1ccc(-c2cc(=NCCC(=O)O)c3cc(C)ccc3o2)cc1 | . | . | 69 | . | . | .
CN1CC(Br)C(=O)NC1=O (stereo not given) | . | . | . | . | . | .
Cc1cc(/C=C2\C(=O)NC(=O)N(Cc3ccccc3)C2=O)c(C)n1C1CC1 | . | . | / | . | 43 | .
COc1cc2c(cc1OC)-c1c(OC)c(OC)cc3c1C(C2)N(C)CC3 (stereo not given) | . | . | . | . | . | .
c1ccc2c(c1)-c1cccc3cccc-2c13 | . | . | . | . | . | .
S=C=Nc1cccc(C2(N3CCCCC3)CCCCC2)c1 | . | . | . | . | . | 11
CN(C)c1ccc(/C=C/C=C/c2sc3ccccc3[n+]2C)cc1 | . | . | / | . | ? | .
COC(=O)[C@H]1[C@H](CO)[C@H]2Cn3c(ccc(-c4ccccc4F)c3=O)[C@@H]1N2C(=O)C1CC1 | / | / | . | / | / | /
NCC(=O)c1ccccc1 | . | . | 67 | . | . | .
CCN1C(=O)C(=C/C=C/c2ccco2)C(=O)N(CC)C1=S | . | . | / | . | 57 | .
COC(=O)[C@@H]1[C@@H](CO)[C@@H]2Cn3c(ccc(-c4ccncc4)c3=O)[C@H]1N2S(=O)(=O)c1ccccc1C | / | / | . | / | / | /
CC[n+]1c(/C=C/C=C/c2ccc(N(C)C)cc2)sc2ccccc21 | . | . | / | . | 155 | .
COC(=O)[C@@H]1[C@@H](CO)[C@@H]2Cn3c(ccc(/C=C/c4ccccc4)c3=O)[C@H]1N2CC1CCCC1 | / | / | . | / | / | /
COC(=O)[C@H]1[C@H](CO)[C@H]2Cn3c(cccc3=O)[C@@H]1N2C(=O)C1CC1 | / | / | . | / | / | /
COC(=O)[C@@H]1[C@@H](CO)[C@@H]2Cn3c(ccc(-c4cccc(OC)c4)c3=O)[C@H]1N2C(=O)c1ccccc1F | / | / | . | / | / | /
Cc1ccc2c(c1N)C(=O)c1ccccc1C2=O | . | / | 55 | . | . | .
O=C1NC(=O)N(c2ccccc2)C(=O)/C1=C/c1ccc(Sc2ccccc2)o1 | . | . | / | . | . | /
O=C1NC(=O)N(c2cccc(Cl)c2)C(=O)/C1=C\c1ccc(Sc2nc3ccccc3[nH]2)o1 | . | . | / | . | 49 | .
CC(C)CC#Cc1ccc([C@H]2[C@@H](CO)N3CCCCN(C(=O)Cc4ccccn4)C[C@H]23)cc1 | / | / | . | / | / | /
CC(=O)OC1CC[C@]2(C#N)[C@H]3CC[C@]4(C)[C@H](C5C=CC(=O)O5)CCC4(O)C3CCC2(O)C1 (stereo not given in full) | . | . | . | . | . | 7.8
SMILES | Rtt109 HAT inh | DYRK1A inh | esBAF inh | CDK5 inh | dFosB activator | SMARCA2 activ
c1ccc(-c2ccc3c(c2)CNCc2cnnn2-3)cc1 | / | / | . | / | / | .
CCOc1ccc(-n2c(-c3cccs3)nc3ccccc3c2=O)cc1 | . | . | . | . | . | .
COC(=O)[C@H]1[C@H](CO)[C@H]2Cn3c(ccc(/C=C/c4ccccc4)c3=O)[C@@H]1N2C(=O)C1CCC1 | / | / | . | / | / | /
Fc1cccc(-c2ccc3c(c2)CNCc2cnnn2-3)c1 | / | / | 43 | / | / | .
N#Cc1cc2c(nc1SCC(=O)Nc1ccc(Cl)cc1)C1CCN2CC1 | . | . | 46 | . | . | .
Cc1cccc(S(=O)(=O)N2[C@@H]3c4ccc(-c5ccncc5)c(=O)n4C[C@H]2[C@H](CO)[C@H]3C(=O)O)c1 | / | / | . | / | / | /
c1cc2c(cc1-c1ccc3c(c1)OCO3)CNCc1cnnn1-2 | / | / | 51 | / | / | .
CCN1[C@@H]2c3ccc(-c4ccc(OC)cc4)c(=O)n3C[C@H]1[C@H](CO)[C@H]2C(=O)OC | / | / | . | / | / | /
CCn1nc(-c2cccs2)nc2c(=O)n(C)c(=O)nc1-2 | . | 63 | . | . | . | /
N#Cc1cccc(-c2ccc([C@@H]3[C@@H](CO)N4CCCCN(C(=O)Cc5cccnc5)C[C@H]34)cc2)c1 | / | / | . | / | / | /
N#Cc1cc2c(nc1SCC(=O)Nc1cc(Cl)ccc1Cl)C1CCN2CC1 | . | . | 58 | . | . | .
O=C(O)[C@@H]1[C@@H](CO)[C@@H]2Cn3c(ccc(C4=CCCCC4)c3=O)[C@H]1N2CCc1ccccc1 | / | / | . | / | / | /
CN1C(=O)NC(=O)C(N=Nc2ccc(Cl)cc2)C1=O (stereo not given) | . | / | 42 | . | . | .
COc1ccc(-c2ccc3n(c2=O)C[C@@H]2[C@@H](CO)[C@H](C(=O)O)[C@H]3N2C(=O)c2ccccc2F)cc1 | / | / | . | / | / | /
CC=Cc1ccc2n(c1=O)C[C@@H]1[C@@H](CO)[C@H](C(=O)N(C)C)[C@H]2N1C (mixture of isomers) | / | / | . | / | / | /
O=C(O)c1cccc2c1NC(C(=O)O)C1CC(Sc3ccccc3[N+](=O)[O-])C(Cl)C21 (stereo not given) | 60 | . | . | . | . | .
O=C(Cc1ccccn1)N1CCCCN2[C@H](CO)[C@@H](c3ccc(-c4ccccc4F)cc3)[C@@H]2C1 | / | / | . | / | / | /
c1ccc2c(c1)[IH]c1ccccc1-2 | . | . | . | . | 33 | .
COc1cc2c(cc1O)C[C@H]1NCCc3cc4c(c-2c31)OCO4 | . | 72 | . | . | 24 | .
CCOc1ccc(-c2cc(C(=O)N3CCC4(CC3)OCCO4)c3ccccc3n2)cc1 | . | . | / | . | . | .
CC1CC2(O)c3nonc3CCC2N1O (stereo not given) | . | . | . | . | . | .
COC(=O)[C@H]1[C@H](CO)[C@H]2Cn3c(ccc(/C=C/c4ccccc4)c3=O)[C@@H]1N2CC1CCCC1 | / | / | . | / | / | /
O=C(Cc1ccccn1)N1CCCCN2[C@H](C1)[C@@H](c1ccc(Br)cc1)[C@@H]2CO | / | / | . | / | / | /
COc1ccc(-c2cc(C(=O)N3CCC4(CC3)OCCO4)c3ccccc3n2)cc1 | . | / | 41 | / | . | .
Cc1nc2c(-c3ccccc3)c(C)nn2c(C)c1CCC(=O)N1CCC2(CC1)OCCO2 | / | . | . | . | . | .
CN1C(=O)C(=Cc2c(OCc3cnc(Cl)s3)ccc3ccccc23)C(=O)N(C)C1=O | . | . | 50 | . | . | .
O=c1[nH]c(=S)n(-c2ccccc2)c(O)c1/C=N/N1CCCCC1c1cccnc1 (stereo not given) | . | . | . | . | 39 | .
Clc1ccc(COC(Cn2ccnc2)c2ccc(Cl)cc2Cl)c(Cl)c1 (stereo not given) | 74! | . | . | . | . | .
